An excerpt weighted towards active compounds, which were near 8% of everything screened.
Lassa entry – inhibitors of Lassa virus binding or entry into cells | Lassa virus pseudotyped entry inhibition, cell-based qHTS | Potency, µM (top dose mostly 49.2 µM), for the others: top-dose activity change, negative = inhibition, actives largely listed as inhibitors | 18,000 compounds, 4.1% hits
MARV entry inh – Marburg virus entry inhibition | Potency, µM (doses to about 49.2 µM), for inactives: at the highest dose activity change, negative = inhibition, hits mostly inhibitors | Marburg virus pseudotype entry/binding inhibition, cell-based | 18,000 compounds, 6.5% hits
Numbers without * were called inactive; ? = inconclusive; . = no result given; ! = repeats disagree; [ ] = another dose, or the depositor's remark. Calls come from the whole dose curve; tested in HEK293 cells. % is set by controls: 0 for no effect and ±100 for the full control effect; potency is the fitted concentration of half-maximal effect.

SMILES	Lassa entry	MARV entry inh
CN1CCN(c2ncnc3ccc(-c4ccccc4C#N)cc23)CC1	-14%	-23%
CCCNC(=O)N1C2=NC(C(=O)OC)=C(C(=O)OC)[C@@H]3N(C)c4ccccc4[C@]23C[C@H]1C(=O)OC	-6%[8.59 µM]	7%[8.59 µM]
CCCCCCCCCCCCCCCC[N+](C)(C)CCN(Cc1ccc(OC)cc1)c1ncccn1	4%[17.8 µM]	-11%[17.8 µM]
CCOC(=O)OC[C@H]1O[C@H](c2cc(C)cc(C)c2)C=C[C@H]1OC(=O)OCC	4%[8.59 µM]	2%[8.59 µM]
C=C(Br)CO[C@@H]1C=C[C@@H](c2ccccc2)O[C@@H]1COC	33%[8.59 µM]	9%[8.59 µM]
COc1cc(/C=C/C(=O)N2CCCCC2=O)cc(OC)c1OC	11µM*	13µM*
CC(=O)N[C@@H](CC(=O)N[C@@H](CCC(=O)O)C(=O)O)C(=O)O	5%	3%
CC(C)(C)c1cc(/C=C(\C#N)C(N)=S)cc(C(C)(C)C)c1O	28µM*	4.5µM*
CCN1C(=NCc2ccc3c(c2)OCO3)NC(CCc2ccccc2)C(C(=O)OC)=C1C (configuration not stated)	49%[8.59 µM]	-30%[8.59 µM]
Cc1ccc(C(=O)N(Cc2cc3cccc(C)c3nc2N(C)C)CC2CCCO2)cc1 (configuration not stated)	-5%	7%
CN(Cc1cnc2nc(N)nc(N)c2n1)c1ccc(C(=O)NC(CCC(=O)O)C(=O)O)cc1 (configuration not stated)	?	0.28µM*
C[C@H]1O[C@@H](O[C@H]2CC[C@@]3(C)[C@H](CC[C@@H]4[C@@H]3C[C@@H](O)[C@]3(C)[C@@H](C5=CC(=O)OC5)CC[C@]43O)C2)C[C@H](O)[C@@H]1O[C@H]1C[C@H](O)[C@H](O[C@H]2C[C@H](O)[C@H](O[C@@H]3O[C@H](CO)[C@@H](O)[C@H](O)[C@H]3O)[C@@H](C)O2)[C@@H](C)O1	0.35µM*	0.28µM*
NC[C@@H]1O[C@H](c2ccccc2)Cc2c1ccc(O)c2O	-16%	?
Cc1nnc(-c2ccc(C)c(-c3ccc(C(=O)NCc4ccc(Cl)cc4)cc3)c2)o1	.	2.8µM*
CCOc1ccc(/C=C/C(=O)c2cccs2)cc1	14%	6%
Fc1ccc(C(c2ccc(F)cc2)N2CCN(C/C=C\c3ccccc3)CC2)cc1	?	14µM*
COc1ccc(C[C@H](N)C(=O)N[C@H]2[C@@H](O)[C@H](n3cnc4c(N(C)C)ncnc43)O[C@@H]2CO)cc1	4.5µM*	4µM*
CCC[C@H]1CN(c2ccc(Br)cc2)C(=O)[C@H]1CC(=O)NC	14%	25%
COC/C=C/C1=CC2=CC(=O)C(C)(OC(=O)c3cnc4ccccc4n3)C(=O)C2=CO1 (configuration not stated)	5.6µM*	14%
CCCCC[C@@H](O)C1C(=O)OC(C)[C@H](O)/C=C/C=C/C=C/C=C/C=C(\C)C(O)C(O)C(O)C[C@H](O)C[C@H](O)C[C@H](O)C[C@H](O)C[C@@H]1O (some centres not stated)	-5%	16µM*!
Nc1ccc(/C=C/c2ccc(N)cc2S(=O)(=O)O)c(S(=O)(=O)O)c1	-5%	25µM*
O=C(O)[C@@H](O)[C@H](O)[C@H](O)[C@@H](O)C(=O)O	-19%	5%
O=C(/C=C/c1ccc(O)cc1)c1ccc(O)cc1O	9%	22%
Oc1ccc2c3c1O[C@H]1c4[nH]c5c(c4C[C@@]4(O)[C@@H](C2)N(CC2CC2)CC[C@]314)C[C@]1(O)[C@H]2Cc3ccc(O)c4c3[C@@]1(CCN2CC1CC1)[C@@H]5O4	-10%	3%
C[n+]1ccc(/C=C/c2ccc3ccccc3c2)cc1	11µM*	?
SMILES	Lassa entry	MARV entry inh
Nc1nc(N)c(N=O)c(OCC2CCCCC2)n1	-5%	11µM*
O=C(O)COc1ccccc1/C=N/NC(=O)c1ccncc1	-3%	15%
O=C1[C@@H]2CSCCS(=O)(=O)N2C(=O)N1c1cccc2ccccc12	33%	25%
C=CCN=C1N[C@H](c2ccc(Br)cc2)C(C(=O)OC)=C(C)N1Cc1ccccc1	-5%[8.59 µM]	1%[8.59 µM]
Nc1c2ccccc2nc2ccccc12 (tested in a mixture with another compound)	-7%	7.1µM*
COC(=O)c1c(C(=O)OC)c2c3ccccc3cc(-c3ccccc3)n2c1C(=O)OC	-15%[8.59 µM]	-23%[8.59 µM]
CC(=O)OC[C@H]1O[C@@H](ON=C[C@@H](C)[C@H](OCc2ccccc2)C(C)C)[C@@H](OC(C)=O)[C@@H](OC(C)=O)[C@@H]1OC(C)=O	.	43%[8.59 µM]
O=C1[C@@H]2[C@H]3[C@H](O)[C@H](O)CC(=NOC[C@@H](O)COCc4ccco4)[C@H]3CC[C@H]2C(=O)N1C[C@@H]1CCCO1	-14%[8.59 µM]	4%[8.59 µM]
CC(=O)c1ccc(-c2c(C)cc3oc(=O)cc(-c4ccccc4)c3c2C)cc1	?	-18%
CCC1CN2CCC1CC2C(O)c1ccnc2ccc(OC)cc12 (configuration not stated)	?	20µM*
O=C1c2ccccc2C(=O)c2ccccc21	6%	5%
COc1ccc2c(c1)OCc1c-2oc2cc(OC)ccc12	4%	54%
CCN1C(=NCc2ccco2)N[C@@H](c2ccccc2)[C@H](C(=O)OC)[C@H]1C	-22%[8.59 µM]	13%[8.59 µM]
Cc1ncc2c(c1CNC(=O)c1cncs1)CCN(C(=O)c1csc(-c3cccs3)n1)C2	-21%	35µM*
CCC(=O)C[C@@H](NC(=O)OC)c1ccc(F)cc1	2%[8.59 µM]	6%[8.59 µM]
C[C@@H]1C=CCC(=O)N[C@@H](c2ccccc2)[C@H](C)C=CCC(=O)N[C@@H]1c1ccccc1	-1%[8.59 µM]	12%[8.59 µM]
COc1ccc(COC(=O)NN=C2C[C@@H](O)[C@@H](O)[C@@H]3[C@H]4C(=O)N(c5ccc(F)cc5F)C(=O)[C@@H]4CC[C@H]23)cc1	1.3µM*	30%[8.59 µM]
CC(=O)NC1C(OC2OC(CC(O)C3OC([N+]4=CCC(=O)NC4=O)C(O)C3O)C(O)C(O)C2NC(=O)/C=C/CCCCCCCCC(C)C)OC(CO)C(O)C1O (configuration not stated)	-28%	?
CN1C2CCC1CC(OC(=O)C(O)c1ccccc1)C2 (configuration not stated)	-1%	1%
CCc1ccc2c(c1)N(CC(C)CN(C)C)c1ccccc1S2 (configuration not stated)	18µM*	14µM*
C=CCCCN1C(=O)NC(c2ccccc2)C(C(=O)OC)=C1C (configuration not stated)	3%[8.59 µM]	-29%[8.59 µM]
C[C@@H]1CC[C@H]2C(=O)N(Cc3ccccc3)C[C@H](O)CN2[C@@H]1c1ccc(Br)cc1	-1%[8.59 µM]	3%[8.59 µM]
COc1cc2ncn(-c3cc(OCc4ccccc4C(F)(F)F)c(C(=O)N(C)C)s3)c2cc1OC	-17%	?
COCCN1C(=O)NC(c2ccc(Br)cc2)C(C(=O)OC)=C1C (configuration not stated)	-26%[8.59 µM]	-8%[8.59 µM]
COC(=O)c1c(C(=O)OC)c2c3cc(OC)c(OC)cc3cc([Si](C)(C)C)n2c1C(=O)OC	-30%[8.59 µM]	24%[8.59 µM]
SMILES	Lassa entry	MARV entry inh
C#C[C@]1(O)CC[C@H]2[C@@H]3CCC4=CC(=O)CCC4=C3C=C[C@@]21CC	?	7%
COc1cc2c(cc1OC)-c1cc(=Nc3c(C)cc(C)cc3C)n(C)c(=O)n1CC2	11µM*	13µM*
CCS(=O)(=O)NCc1c(C)ncc2c1CCN(C(=O)c1csc(-c3cccs3)n1)C2	-23%	4%
CC(=O)N[C@@H](CSC(=O)[C@]1([C@@H](O)C(C)C)NC(=O)[C@H](C)[C@@H]1O)C(=O)O	3.5µM*	?
Cn1cc(C(=O)C(=O)N[C@H]2CN3CCC2CC3)c2ccccc21	?	28µM*!
COc1ccc(COCC[C@@H]2C[C@@H]3C=CCOP(=O)(O2)O3)cc1	-29%	13%
COC(=O)C1=C(C)N(CC2CC2)C(=O)NC1c1ccccc1 (configuration not stated)	1%[8.59 µM]	-5%[8.59 µM]
C=CCN=C1NC(CCc2ccccc2)C(C(=O)OC)=C(C)N1CC (configuration not stated)	-13%[8.59 µM]	?
